Laboratory results: PMC11006913
Where a chain is given by its changes, count along the chain named.

Columns and labels:
Assay in all cases: PBM; 200 nM protein, PBS
Details in all cases: dsDNA, one strand shown
SIX6 [1] = biological target: T1, SIX6 (Homo sapiens, UniProt O95475 114-200, L167I)
T1 sequence: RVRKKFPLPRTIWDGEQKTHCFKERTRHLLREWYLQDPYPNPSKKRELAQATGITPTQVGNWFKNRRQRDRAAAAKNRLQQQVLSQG

SIX6 [2] = biological target: T2, SIX6 (Homo sapiens, UniProt O95475 114-200, L143V)
T2 sequence: T1 sequence with L30V, I54L

SIX6 [3] = biological target: T3, SIX6 (Homo sapiens, UniProt O95475 114-200, H141N)
T3 sequence: T1 sequence with H28N, I54L

SIX6 [4] = biological target: T4, SIX6 (Homo sapiens, UniProt O95475 114-200, T165P)
T4 sequence: T1 sequence with T52P, I54L

SIX6 [5] = biological target: T5, SIX6 (Homo sapiens, UniProt O95475 114-200, L167M)
T5 sequence: T1 sequence with I54M

SIX6 [6] = biological target: T6, SIX6 (Homo sapiens, UniProt O95475 114-200, L143M)
T6 sequence: T1 sequence with L30M, I54L

SIX6 [7] = biological target: T7, SIX6 (Homo sapiens, UniProt O95475 114-200, L143I)
T7 sequence: T1 sequence with L30I, I54L

SIX6 [8] = biological target: T8, SIX6 (Homo sapiens, UniProt O95475 114-200, T165G)
T8 sequence: T1 sequence with T52G, I54L

SIX6 [9] = biological target: T9, SIX6 (Homo sapiens, UniProt O95475 114-200, T139Q)
T9 sequence: T1 sequence with T26Q, I54L

SIX6 [10] = biological target: T10, SIX6 (Homo sapiens, UniProt O95475 114-200, T165A)
T10 sequence: T1 sequence with T52A, I54L

SIX6 [11] = biological target: T11, SIX6 (Homo sapiens, UniProt O95475 114-200, L167V)
T11 sequence: T1 sequence with I54V

SIX6 [12] = biological target: T12, SIX6 (Homo sapiens, UniProt O95475 114-200)
T12 sequence: T1 sequence with I54L

SIX6 [13] = biological target: T13, SIX6 (Homo sapiens, UniProt O95475 114-200, T165I)
T13 sequence: T1 sequence with T52I, I54L

ATGTATCA
binding signal (SIX6 [1]): 11.4 upbm affinity estimate (log intensity, higher = more binding, comparable within an allelic series)
binding signal (SIX6 [2]): 10.6 upbm affinity estimate (log intensity, higher = more binding, comparable within an allelic series)
binding signal (SIX6 [3]): 11.5 upbm affinity estimate (log intensity, higher = more binding, comparable within an allelic series)
binding signal (SIX6 [4]): 10.1 upbm affinity estimate (log intensity, higher = more binding, comparable within an allelic series)
binding signal (SIX6 [5]): 11 upbm affinity estimate (log intensity, higher = more binding, comparable within an allelic series)
binding signal (SIX6 [6]): 11.2 upbm affinity estimate (log intensity, higher = more binding, comparable within an allelic series)
binding signal (SIX6 [7]): 10.6 upbm affinity estimate (log intensity, higher = more binding, comparable within an allelic series)
binding signal (SIX6 [8]): 11.5 upbm affinity estimate (log intensity, higher = more binding, comparable within an allelic series)
binding signal (SIX6 [9]): 11.3 upbm affinity estimate (log intensity, higher = more binding, comparable within an allelic series)
binding signal (SIX6 [10]): 11.4 upbm affinity estimate (log intensity, higher = more binding, comparable within an allelic series)
binding signal (SIX6 [11]): 11.2 upbm affinity estimate (log intensity, higher = more binding, comparable within an allelic series)
binding signal (SIX6 [12]): 11.2 upbm affinity estimate (log intensity, higher = more binding, comparable within an allelic series)
binding signal (SIX6 [13]): 11.3 upbm affinity estimate (log intensity, higher = more binding, comparable within an allelic series)

ATGGCCCG
binding signal (SIX6 [1]): 8.97 upbm affinity estimate (log intensity, higher = more binding, comparable within an allelic series)
binding signal (SIX6 [2]): 8.9 upbm affinity estimate (log intensity, higher = more binding, comparable within an allelic series)
binding signal (SIX6 [3]): 9.08 upbm affinity estimate (log intensity, higher = more binding, comparable within an allelic series)
binding signal (SIX6 [4]): 9.03 upbm affinity estimate (log intensity, higher = more binding, comparable within an allelic series)
binding signal (SIX6 [5]): 9 upbm affinity estimate (log intensity, higher = more binding, comparable within an allelic series)
binding signal (SIX6 [6]): 8.97 upbm affinity estimate (log intensity, higher = more binding, comparable within an allelic series)
binding signal (SIX6 [7]): 8.99 upbm affinity estimate (log intensity, higher = more binding, comparable within an allelic series)
binding signal (SIX6 [8]): 9.03 upbm affinity estimate (log intensity, higher = more binding, comparable within an allelic series)
binding signal (SIX6 [9]): 9.09 upbm affinity estimate (log intensity, higher = more binding, comparable within an allelic series)
binding signal (SIX6 [10]): 8.99 upbm affinity estimate (log intensity, higher = more binding, comparable within an allelic series)
binding signal (SIX6 [11]): 8.99 upbm affinity estimate (log intensity, higher = more binding, comparable within an allelic series)
binding signal (SIX6 [12]): 9 upbm affinity estimate (log intensity, higher = more binding, comparable within an allelic series)
binding signal (SIX6 [13]): 9.05 upbm affinity estimate (log intensity, higher = more binding, comparable within an allelic series)

AAGATATC
binding signal (SIX6 [1]): 11.2 upbm affinity estimate (log intensity, higher = more binding, comparable within an allelic series)
binding signal (SIX6 [2]): 10.4 upbm affinity estimate (log intensity, higher = more binding, comparable within an allelic series)
binding signal (SIX6 [3]): 11.2 upbm affinity estimate (log intensity, higher = more binding, comparable within an allelic series)
binding signal (SIX6 [4]): 10.1 upbm affinity estimate (log intensity, higher = more binding, comparable within an allelic series)
binding signal (SIX6 [5]): 10.7 upbm affinity estimate (log intensity, higher = more binding, comparable within an allelic series)
binding signal (SIX6 [6]): 11 upbm affinity estimate (log intensity, higher = more binding, comparable within an allelic series)
binding signal (SIX6 [7]): 10.3 upbm affinity estimate (log intensity, higher = more binding, comparable within an allelic series)
binding signal (SIX6 [8]): 11.1 upbm affinity estimate (log intensity, higher = more binding, comparable within an allelic series)
binding signal (SIX6 [9]): 11.1 upbm affinity estimate (log intensity, higher = more binding, comparable within an allelic series)
binding signal (SIX6 [10]): 11 upbm affinity estimate (log intensity, higher = more binding, comparable within an allelic series)
binding signal (SIX6 [11]): 11 upbm affinity estimate (log intensity, higher = more binding, comparable within an allelic series)
binding signal (SIX6 [12]): 10.9 upbm affinity estimate (log intensity, higher = more binding, comparable within an allelic series)
binding signal (SIX6 [13]): 10.9 upbm affinity estimate (log intensity, higher = more binding, comparable within an allelic series)

AAGTATCA
binding signal (SIX6 [1]): 11.3 upbm affinity estimate (log intensity, higher = more binding, comparable within an allelic series)
binding signal (SIX6 [2]): 10.3 upbm affinity estimate (log intensity, higher = more binding, comparable within an allelic series)
binding signal (SIX6 [3]): 11.2 upbm affinity estimate (log intensity, higher = more binding, comparable within an allelic series)
binding signal (SIX6 [4]): 9.85 upbm affinity estimate (log intensity, higher = more binding, comparable within an allelic series)
binding signal (SIX6 [5]): 10.6 upbm affinity estimate (log intensity, higher = more binding, comparable within an allelic series)
binding signal (SIX6 [6]): 11 upbm affinity estimate (log intensity, higher = more binding, comparable within an allelic series)
binding signal (SIX6 [7]): 10.3 upbm affinity estimate (log intensity, higher = more binding, comparable within an allelic series)
binding signal (SIX6 [8]): 11.2 upbm affinity estimate (log intensity, higher = more binding, comparable within an allelic series)
binding signal (SIX6 [9]): 11.1 upbm affinity estimate (log intensity, higher = more binding, comparable within an allelic series)
binding signal (SIX6 [10]): 11.2 upbm affinity estimate (log intensity, higher = more binding, comparable within an allelic series)
binding signal (SIX6 [11]): 11 upbm affinity estimate (log intensity, higher = more binding, comparable within an allelic series)
binding signal (SIX6 [12]): 10.9 upbm affinity estimate (log intensity, higher = more binding, comparable within an allelic series)
binding signal (SIX6 [13]): 11 upbm affinity estimate (log intensity, higher = more binding, comparable within an allelic series)

GTGATATA
binding signal (SIX6 [1]): 11.3 upbm affinity estimate (log intensity, higher = more binding, comparable within an allelic series)
binding signal (SIX6 [2]): 10.5 upbm affinity estimate (log intensity, higher = more binding, comparable within an allelic series)
binding signal (SIX6 [3]): 11.3 upbm affinity estimate (log intensity, higher = more binding, comparable within an allelic series)
binding signal (SIX6 [4]): 9.96 upbm affinity estimate (log intensity, higher = more binding, comparable within an allelic series)
binding signal (SIX6 [5]): 11 upbm affinity estimate (log intensity, higher = more binding, comparable within an allelic series)
binding signal (SIX6 [6]): 10.9 upbm affinity estimate (log intensity, higher = more binding, comparable within an allelic series)
binding signal (SIX6 [7]): 10.4 upbm affinity estimate (log intensity, higher = more binding, comparable within an allelic series)
binding signal (SIX6 [8]): 11.3 upbm affinity estimate (log intensity, higher = more binding, comparable within an allelic series)
binding signal (SIX6 [9]): 11.1 upbm affinity estimate (log intensity, higher = more binding, comparable within an allelic series)
binding signal (SIX6 [10]): 11.3 upbm affinity estimate (log intensity, higher = more binding, comparable within an allelic series)
binding signal (SIX6 [11]): 11.1 upbm affinity estimate (log intensity, higher = more binding, comparable within an allelic series)
binding signal (SIX6 [12]): 11.1 upbm affinity estimate (log intensity, higher = more binding, comparable within an allelic series)
binding signal (SIX6 [13]): 11.2 upbm affinity estimate (log intensity, higher = more binding, comparable within an allelic series)

GATATCAC
binding signal (SIX6 [1]): 11.4 upbm affinity estimate (log intensity, higher = more binding, comparable within an allelic series)
binding signal (SIX6 [2]): 10.3 upbm affinity estimate (log intensity, higher = more binding, comparable within an allelic series)
binding signal (SIX6 [3]): 11.4 upbm affinity estimate (log intensity, higher = more binding, comparable within an allelic series)
binding signal (SIX6 [4]): 9.67 upbm affinity estimate (log intensity, higher = more binding, comparable within an allelic series)
binding signal (SIX6 [5]): 10.7 upbm affinity estimate (log intensity, higher = more binding, comparable within an allelic series)
binding signal (SIX6 [6]): 11.1 upbm affinity estimate (log intensity, higher = more binding, comparable within an allelic series)
binding signal (SIX6 [7]): 10.3 upbm affinity estimate (log intensity, higher = more binding, comparable within an allelic series)
binding signal (SIX6 [8]): 11.4 upbm affinity estimate (log intensity, higher = more binding, comparable within an allelic series)
binding signal (SIX6 [9]): 11.2 upbm affinity estimate (log intensity, higher = more binding, comparable within an allelic series)
binding signal (SIX6 [10]): 11.2 upbm affinity estimate (log intensity, higher = more binding, comparable within an allelic series)
binding signal (SIX6 [11]): 11.1 upbm affinity estimate (log intensity, higher = more binding, comparable within an allelic series)
binding signal (SIX6 [12]): 11.1 upbm affinity estimate (log intensity, higher = more binding, comparable within an allelic series)
binding signal (SIX6 [13]): 11.1 upbm affinity estimate (log intensity, higher = more binding, comparable within an allelic series)
